This passage reports growth results from PubChem BioAssay (NCI).

Compounds without any hit were thinned out: in the full panel of roughly 83,000, 20% have a hit.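 96-well plates, one dose, 48 hours. Percent growth reported; active if below 10.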 A number with no mark means an inactive call. Calls of active or inactive are those of the source.

Some test systems named below: DU-145 prostate; K-562 leukemia; MALME-3M melanoma; MDA-MB-231 breast; RXF 393 renal; SF-268 CNS; SF-295 CNS; SF-539 CNS; UACC-257 melanoma; M14 melanoma; HCT-15 colon; HT29 colon; SNB-75 CNS; U251 CNS; PC-3 prostate; SK-MEL-5 melanoma; UACC-62 melanoma; LOX IMVI melanoma; SK-MEL-28 melanoma; SNB-19 CNS.
Holding throughout (test): NCI-60 one-dose screen, 48 h (100 = growth as untreated, 0 = no growth, -100 = all killed)
What all share (settings): 10 µM unless noted

Take `CC[N+]1(CC)CC[N+]2(CCCC(C)CC2)CC1` (configuration not stated): the growth was 111% with DU-145 prostate; 107% with K-562 leukemia; 97.6% in the assay with MALME-3M melanoma; 106% with MDA-MB-231 breast; 113% in the assay with RXF 393 renal; 108% in the assay with SF-268 CNS. In addition, the growth with SF-295 CNS was 98.8%; with SF-539 CNS, 99.2%; in the assay on UACC-257 melanoma it was 98.2%; in the assay on M14 melanoma, 106%; in the assay on HCT-15 colon, 104%; in the assay on HT29 colon, 99.7%. Moreover, the growth is 115% in the assay with SNB-75 CNS; 111% in the assay on U251 CNS; 96.6% with PC-3 prostate; 104% with SK-MEL-5 melanoma; 100% in the assay on UACC-62 melanoma; 105% in the assay with LOX IMVI melanoma. Besides, in the assay with SK-MEL-28 melanoma, the growth was 104%.

For `CO[C@H](C(=O)[C@@H](O)[C@@H](C)O)[C@@H]1Cc2cc3cc(O[C@H]4C[C@@H](O[C@H]5C[C@@H](O)[C@H](O)C(C)O5)[C@H](O)C(C)(O)O4)cc(O)c3c(O)c2C(=O)[C@H]1O[C@H]1C[C@@H](O[C@H]2C[C@@H](O[C@H]3C[C@@H](OC)[C@H](O)C(C)O3)[C@@H](O)C(C)O2)[C@H](O)C(C)O1` (some centres not stated), the growth in the assay on DU-145 prostate was 17.5%; in the assay on K-562 leukemia it was 29.9%; in the assay on MALME-3M melanoma it was -11.4% (active); in the assay with MDA-MB-231 breast, 25.1%; in the assay with RXF 393 renal, -35.1% (active); with SF-268 CNS, 34.8%. The growth was 14.4% in the assay on SF-295 CNS; 9.92% (active) with SF-539 CNS; -16% (active) with UACC-257 melanoma; 34.2% with M14 melanoma; 92.8% with HCT-15 colon; 11.3% with HT29 colon. For the same molecule, the growth is 24.5% with SNB-75 CNS; 24.4% in the assay on SNB-19 CNS; 26.3% with PC-3 prostate; -56.8% (active) with SK-MEL-5 melanoma; -39.5% (active) with UACC-62 melanoma; 2.79% (active) with LOX IMVI melanoma. Besides, in the assay on SK-MEL-28 melanoma, the growth was 3.39% (active).

Take `C=C1C(=O)O[C@H]2[C@H]1CC/C(COC(=O)/C=C\C(=O)NCc1ccc(Cn3c(=O)sn(CCCl)c3=O)cc1)=C\CC[C@@]1(C)O[C@@H]21`: the growth was 57.6% in the assay with DU-145 prostate; 28.9% with K-562 leukemia; 43.6% in the assay with MALME-3M melanoma; 90% in the assay with MDA-MB-231 breast; 56.3% with RXF 393 renal; 89% with SF-268 CNS. For the same molecule, the growth was 103% in the assay with SF-295 CNS; 96.5% with SF-539 CNS; 81.8% in the assay on UACC-257 melanoma; 51.6% with M14 melanoma; 44.8% with HCT-15 colon; 86.6% with HT29 colon. The growth in the assay with SNB-75 CNS was 99.5%; in the assay with U251 CNS it was 88.9%; in the assay on PC-3 prostate it was 94.6%; in the assay with SK-MEL-5 melanoma it was 101%; with UACC-62 melanoma, 85.7%; with LOX IMVI melanoma it was 67.2%. In addition, the growth in the assay with SK-MEL-28 melanoma is 87%.

As for `O=c1cc(-c2ccccc2)[nH]c2ncc(-c3ccc(F)cc3)n12`, the growth in the assay with DU-145 prostate is 94.6%; with K-562 leukemia it was 18.5%; in the assay on MALME-3M melanoma, 77.8%; with MDA-MB-231 breast it was 62%; in the assay on RXF 393 renal, 72.3%; with SF-268 CNS, 80.6%. The growth in the assay with SF-295 CNS is 46%; in the assay with SF-539 CNS it was 73.8%; in the assay on UACC-257 melanoma, 83.1%; in the assay with M14 melanoma it was 50.4%; with HCT-15 colon, 37.7%; in the assay on HT29 colon, 40.6%. Besides, the growth in the assay with SNB-75 CNS was 68.3%; in the assay with U251 CNS, 56%; in the assay on PC-3 prostate, 56.7%; in the assay on SK-MEL-5 melanoma, 54.9%; with UACC-62 melanoma, 36.6%; in the assay on LOX IMVI melanoma it was 65.9%. In addition, the growth in the assay with SK-MEL-28 melanoma is 73.4%.

Regarding `C/C=C(\C)C(=O)N[C@H]1C(O)C[C@]2(C)C3CC[C@@]4(C)C(CC[C@@H]4C(C)N(C)C)C3CCC2C1O` (some centres not stated), the growth with DU-145 prostate was 74.6%; in the assay with K-562 leukemia, 0.455% (active); with MALME-3M melanoma, 17.1%; in the assay on MDA-MB-231 breast, 65.2%; with RXF 393 renal, 81%; with SF-268 CNS it was 13.6%. The growth in the assay on SF-295 CNS was 105%; in the assay on SF-539 CNS, 7.02% (active); in the assay on UACC-257 melanoma it was 14.6%; with M14 melanoma it was -14.1% (active); in the assay with HCT-15 colon it was -28.6% (active); in the assay on HT29 colon, 1.91% (active). In addition, the growth was 74.5% in the assay on SNB-75 CNS; 52.3% in the assay on U251 CNS; 45.5% in the assay with PC-3 prostate; -41.3% (active) in the assay on SK-MEL-5 melanoma; 62.3% with UACC-62 melanoma; -26.3% (active) in the assay on LOX IMVI melanoma. The growth in the assay on SK-MEL-28 melanoma is -7.39% (active).

Turning to `CCOc1c(OC)cc2c(c1O)C(=O)N[C@@H]1[C@@H](O)[C@@H](O)[C@H](O)C[C@@H]21`, the growth in the assay on DU-145 prostate was 109%; with K-562 leukemia, 91.2%; with MALME-3M melanoma, 102%; in the assay with MDA-MB-231 breast, 106%; with RXF 393 renal, 109%; with SF-268 CNS it was 102%. Also, the growth in the assay with SF-295 CNS was 102%; in the assay with SF-539 CNS it was 97.7%; with UACC-257 melanoma, 100%; with M14 melanoma, 105%; in the assay with HCT-15 colon, 102%; in the assay on HT29 colon, 100%. Besides, the growth with SNB-75 CNS was 93.5%; in the assay with U251 CNS it was 96.7%; with PC-3 prostate, 100%; with SK-MEL-5 melanoma, 101%; in the assay with UACC-62 melanoma, 93.1%; in the assay with LOX IMVI melanoma, 98.1%. Also, the growth in the assay on SK-MEL-28 melanoma is 105%.

Take `CCO/C=N/C1=C(C#N)C(c2ccc(F)cc2)c2sc3c(F)cccc3c2O1` (configuration not stated): the growth in the assay on DU-145 prostate was 62.4%; with K-562 leukemia it was 23.5%; in the assay on MALME-3M melanoma, 57.6%; in the assay with MDA-MB-231 breast, 51%; in the assay on RXF 393 renal, 33.3%; in the assay with SF-268 CNS, 50.3%. In addition, the growth with SF-295 CNS was 22%; with SF-539 CNS, 28.9%; with UACC-257 melanoma it was 60.2%; with M14 melanoma it was 29.8%; with HCT-15 colon it was 26%; in the assay with HT29 colon it was 56.8%. The growth was 13.4% in the assay on SNB-75 CNS; 33.2% in the assay on SNB-19 CNS; 47.9% in the assay with PC-3 prostate; 35.5% in the assay with SK-MEL-5 melanoma; 15.2% with UACC-62 melanoma; 36% in the assay with LOX IMVI melanoma. Further, the growth in the assay on SK-MEL-28 melanoma is 60.4%.

Take `CC[C@]12C=CCN3CC[C@@]4(c5ccc(OC)cc5N(C)[C@H]4[C@@](O)(C(=O)OC)[C@@H]1OC(=O)CCC[P+](c1ccccc1)(c1ccccc1)c1ccccc1)[C@@H]32`: the growth in the assay on DU-145 prostate is 18%; in the assay on K-562 leukemia, 10.4%; in the assay with MALME-3M melanoma it was -12.4% (active); in the assay on MDA-MB-231 breast, 1.29% (active); with RXF 393 renal, 28.9%; with SF-268 CNS, 19.2%. Moreover, the growth in the assay on SF-295 CNS was 23.3%; with SF-539 CNS, 16.2%; in the assay with UACC-257 melanoma it was -27.3% (active); in the assay on M14 melanoma, 17.7%; in the assay on HCT-15 colon it was 101%; in the assay on HT29 colon, 2.42% (active). Also, the growth with SNB-75 CNS is -4.39% (active); in the assay on U251 CNS, 4.03% (active); in the assay on PC-3 prostate, 2.13% (active); with SK-MEL-5 melanoma it was -91.5% (active); with UACC-62 melanoma, -59.3% (active); in the assay on LOX IMVI melanoma it was 8.81% (active). For the same molecule, the growth in the assay on SK-MEL-28 melanoma is 20.9%.
